Results on 11 compounds are retold here after PubChem BioAssay.

For test [1], the target named is Voltage-gated potassium channel subunit beta-2 (Rattus norvegicus) (UniProt P62483). Kind of test: KvBeta enzyme negative modulators, primary screen, biochemical, NADPH fluorescence (AID 622).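 Also: slope of raw intensity against log time taken from 70 to 1610 s.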 The note with it: recombinant KvBeta, 4-cyanobenzaldehyde reduction, at 10 µM, stronger effect = higher value.
For test [2] the target is unchanged. Kind of test: KvBeta positive modulators, primary screen, biochemical, NADPH fluorescence (AID 623;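 active = NADPH fluorescence slope more negative than the mean of all samples by about 3 SD, 99.7% confidence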;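 also: fluorescence intensity change per second fitted from 20 to 320 s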). The note with it: Recombinant KvBeta, NADPH fluorescence decrease slope, 10 min; at 10 µM; stronger effect = lower value.
Test [3] addresses Alpha-2C adrenergic receptor (Homo sapiens) (UniProt P18825). As to the kind of experiment: modulators of alpha2C/GIRK thallium flux, primary screen, cell-based, HEK293 alpha2C/GIRK1/2 (AID 624;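 active = fluorescence slope after compound addition differing from the mean of all screened samples at 99.7% confidence, in either direction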;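 also: slope of fluorescence ratio to pre-addition baseline per second over 15 to 24 s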). The note with it: thallium flux BTC fluorescence, at 10 µM, actives lie on both sides.
Test [4] is described as follows: inhibitors of Sendai virus-induced IRF3 signaling, primary screen, TLR/RLR signaling modifier project, cell-based, Sendai virus stimulus, luciferase, 10K MLSCN set (AID 602276;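 active = inhibition at or above 50% at 10 µM; inactive = inhibition below 50%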;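 also: firefly luciferase from ISG56 promoter only with Renilla not read in this screen; 0% = Sendai virus plus DMSO and 100% = medium plus DMSO without virus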). Conditions: HEK293 RL24 IRF3 luciferase reporter, at 10 µM, stronger effect = higher value.
Test [5] can be described thus: inhibitors of poly I:C-induced TLR3 signaling, primary screen, cell-based, poly I:C stimulus, luciferase, 10K MLSCN set (AID 602277;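 active = inhibition of the reporter signal at or above 50%; inactive = inhibition below 50%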). The note with it: HEK293-TLR3 RL24 IRF3 luciferase reporter, at 10 µM, stronger effect = higher value. Background: Reporter assays use an easily measured gene product as a stand-in for the process of interest.
Test [6] can be described thus: inhibitors of mutant huntingtin aggregation, primary screen, imaging, exon1htt(103Q)mCFP cells, high-content imaging (AID 483;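 active = visual image review flags a hit and inhibition of aggregation exceeds 20%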;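 also: compound exposure lasted 3 days before fixation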;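 as to nuclei count: percent of the per-plate median nuclei count of sample wells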). The note with it: exon1htt(103Q)mCFP cell line, aggregate imaging, at 2 µM; inhibition of aggregation: stronger effect = higher value; nuclei count: measured here: cell count, toxicity.
Test [7] is described as follows: inhibitors of E-selectin induction by TNFa, primary screen, imaging, HUVEC, immunofluorescence, MLSMR starter and 10KST1 sets (AID 487;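 active = visually confirmed hit in the image check and inhibition above 20%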;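 as to inhibition: signal is fraction of cell area covered by stained E-selectin grains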;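 as to nuclei count: 100% = median nuclei count of all wells on the same plate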). The note with it: HUVEC TNFalpha-induced E-selectin immunofluorescence imaging, at 2 µM; inhibition: stronger effect = higher value; nuclei count: measured here: cell number, toxicity.
Test [8] is described as follows: DUSP6 inhibitors restoring Erk phosphorylation by chemical complementation, primary imaging in DUSP6-transfected HeLa (AID 609;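 active = compounds giving at least 50% inhibition in the cell-based MKP-3 phosphatase rescue imaging test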;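 as to inhibition: phospho-Erk level distribution per well compared with pooled transfected vehicle control wells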). The note with it: HeLa MKP-3 transfected, phospho-Erk imaging KS statistic, at 10 µM, cells stimulated with TPA for 15 min.
For test [9], the target named is Dual specificity protein phosphatase 6 (Homo sapiens) (UniProt Q16828). The test is described as above. Conditions: HeLa MKP-3 transfected, phospho-Erk imaging KS statistic; at 10 µM; stronger effect = higher value; cells stimulated with TPA for 15 min.
In test [10] the target is Muscarinic acetylcholine receptor M4 (Homo sapiens) (UniProt P08173). Kind of test: compounds altering M4/GIRK thallium flux, either direction, primary screen, M4 allosteric agonist project, cell-based, HEK293 M4/GIRK, BTC-AM (AID 625;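 active = fluorescence slope after compound addition differing from the mean of all tested samples at 99.7% confidence, mostly higher but some lower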;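 also: thallium influx through GIRK channels coupled to M4 in HEK293 cells with BTC-AM dye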). The note with it: at 10 µM, actives lie on both sides.
Test [11] can be described thus: inhibitors of larval lipid processing in zebrafish, primary screen, whole organism, PED6 fluorescence, gall bladder and intestine (AID 686;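 active = a full or partial loss of lipid-probe fluorescence in the fish gall bladder, intestine or both, judged by eye; inactive = no fluorescence loss, or compound toxic to the fish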;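 also: larvae 5 to 7 days old with five fish per well; signal comes from phospholipase A2 cleavage of quenched PED6 carried via bile; overnight exposure to compound and PED6 before scoring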). The note with it: Zebrafish larvae PED6 lipid processing, fluorescence scoring; screened at 20 µM (by protocol).
Test [12] in a line: inhibitors of Chlamydomonas gravitaxis, primary screen, whole organism, Chlamydomonas reinhardtii, WT vs cilia-less mutant, absorbance, 96-well (AID 463189;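 active = inhibition at or above 50% relative to wild type and mutant plate controls; inactive = inhibition below 50%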;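 also: 0% = wild type cc124 cells in DMSO and 100% = ciliumless bld1 mutant cells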). Conditions: OD600 absorbance, 2 days, at 10 µM, stronger effect = higher value.
[13] abbreviates: measured here: cell density z-score.
Setting [14] is: measured here: nuclear c-Myc green intensity z-score.
Where [15] appears, read: measured here: nuclear pErk red intensity z-score, stronger effect = higher value.

The structures appear in SMILES notation. The source made the active and inactive calls.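 The calls were made as follows, unless noted: active = fluorescence slope higher than the sample average by over 3 SD (cut at about -0.22 in these data, passing the limit was not always enough); inactive = the rest.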

Alpha-2C adrenergic receptor (Homo sapiens), sequence (P18825 whole entry, looked up): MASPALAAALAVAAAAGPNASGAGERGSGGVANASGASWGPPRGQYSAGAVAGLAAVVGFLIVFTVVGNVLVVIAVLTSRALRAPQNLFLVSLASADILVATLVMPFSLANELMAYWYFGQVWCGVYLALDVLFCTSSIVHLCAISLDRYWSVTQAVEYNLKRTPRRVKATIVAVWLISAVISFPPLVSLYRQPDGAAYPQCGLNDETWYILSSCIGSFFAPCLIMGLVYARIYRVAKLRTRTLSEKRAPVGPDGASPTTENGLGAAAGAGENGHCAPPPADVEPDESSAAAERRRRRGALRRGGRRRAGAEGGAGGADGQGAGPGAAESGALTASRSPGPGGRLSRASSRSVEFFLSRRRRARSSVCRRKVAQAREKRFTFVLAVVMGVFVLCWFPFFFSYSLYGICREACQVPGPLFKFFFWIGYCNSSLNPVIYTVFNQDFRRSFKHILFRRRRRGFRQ
Voltage-gated potassium channel subunit beta-2 (Rattus norvegicus), sequence (P62483 whole entry, looked up): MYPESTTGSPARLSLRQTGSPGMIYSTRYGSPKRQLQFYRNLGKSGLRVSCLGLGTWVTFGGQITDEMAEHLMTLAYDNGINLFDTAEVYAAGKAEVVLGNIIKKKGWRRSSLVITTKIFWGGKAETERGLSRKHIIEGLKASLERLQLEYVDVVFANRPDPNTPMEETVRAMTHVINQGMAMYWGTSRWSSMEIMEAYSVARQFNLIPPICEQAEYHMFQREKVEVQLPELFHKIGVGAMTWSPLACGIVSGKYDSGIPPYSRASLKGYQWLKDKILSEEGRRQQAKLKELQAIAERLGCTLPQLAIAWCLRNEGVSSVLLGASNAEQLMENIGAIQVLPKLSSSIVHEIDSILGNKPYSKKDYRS
Muscarinic acetylcholine receptor M4 (Homo sapiens), sequence (P08173 whole entry, looked up): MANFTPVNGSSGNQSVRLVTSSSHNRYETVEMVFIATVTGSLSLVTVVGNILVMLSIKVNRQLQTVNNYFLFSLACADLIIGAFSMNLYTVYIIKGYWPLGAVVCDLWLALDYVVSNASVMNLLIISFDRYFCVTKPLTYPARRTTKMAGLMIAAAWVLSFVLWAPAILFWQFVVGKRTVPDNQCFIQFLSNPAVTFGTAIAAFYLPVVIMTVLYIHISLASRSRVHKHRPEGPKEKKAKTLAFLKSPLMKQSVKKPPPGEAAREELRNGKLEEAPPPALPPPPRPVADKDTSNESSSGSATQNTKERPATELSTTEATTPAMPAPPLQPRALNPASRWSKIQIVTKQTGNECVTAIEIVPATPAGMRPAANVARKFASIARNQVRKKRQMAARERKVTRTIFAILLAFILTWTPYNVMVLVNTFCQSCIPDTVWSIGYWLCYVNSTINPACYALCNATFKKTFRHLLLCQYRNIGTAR
Dual specificity protein phosphatase 6 (Homo sapiens), sequence (Q16828 whole entry, looked up): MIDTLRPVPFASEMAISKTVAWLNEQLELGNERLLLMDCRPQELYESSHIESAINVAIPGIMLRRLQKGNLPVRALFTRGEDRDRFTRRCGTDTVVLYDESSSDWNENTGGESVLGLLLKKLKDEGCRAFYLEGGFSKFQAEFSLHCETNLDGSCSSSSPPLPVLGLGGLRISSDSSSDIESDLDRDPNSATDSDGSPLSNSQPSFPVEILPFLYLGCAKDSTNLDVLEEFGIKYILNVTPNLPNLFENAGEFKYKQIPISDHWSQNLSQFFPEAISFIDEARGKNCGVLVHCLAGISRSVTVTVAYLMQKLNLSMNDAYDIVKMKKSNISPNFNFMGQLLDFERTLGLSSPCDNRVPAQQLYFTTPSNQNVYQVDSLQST

As to `Cc1ccc2oc(=O)c3cnn(CC(=O)N4CCCc5ccccc54)c3c2c1`, the fluorescence slope in test [1] was -0.49 (inactive). In test [2], the NADPH fluorescence slope was 1.1e-05 (inactive). The slope in test [3] was 0.00798 (inactive). Also, the inhibition was 29.3% (inactive) in test [4] and 19.2% (inactive) in [5].
For the compound `COc1ccc(CNC(=O)COC(=O)c2n[nH]c3ccccc23)cc1OC`, the inhibition of aggregation in [6] was -22.1% (inactive). The nuclei count in [6] was 108%; in test [7], 171%. Further, the inhibition was -287% (inactive) in test [7], 6.09% (inactive) in test [4] and -3.54% (inactive) in test [5]. In test [1], the fluorescence slope is -0.382 (inactive). Moreover, the NADPH fluorescence slope in test [2] is 1.4e-05 (inactive). For the same compound, in [3], the slope is 0.00438 (inactive).
Turning to `Clc1ccc(-c2nnc3sc(-c4ccc(Br)o4)nn23)cc1`, the inhibition of aggregation in [6] is 10.6% (inactive). Besides, the nuclei count in test [6] worked out at 97.9%; in test [7], 181%. The inhibition is -136% (inactive) in [7], 6.08% (inactive) in test [4] and -13% (inactive) in [5]. Moreover, the fluorescence slope in test [1] is -0.346 (inactive). Besides, the NADPH fluorescence slope in test [2] was 2.1e-05 (inactive). Also, in test [3], the slope was 0.0087 (inactive).
Regarding `CC(C)c1nc2sc3c(c2c(=O)o1)CCCC3`, the inhibition is -11.8% (inactive) in test [7], 13.2% (inactive) in test [9] and 22.9% (inactive) in [12]. This compound showed a nuclei count in [7] of 143%. In addition, the figures for the z-score in [8] (setting [13]), in [8] (setting [14]) and in test [8] (setting [15]) were -0.957, 1.42 and 1.08, respectively. Besides, the fluorescence slope was -0.376 (inactive) in test [1] and 0.00562 (inactive) in test [10]. In test [2], the NADPH fluorescence slope was -6.4e-05 (inactive). The outcome in [11] was inactive.
Turning to `CCOc1ccc2[nH]c(C)cc(=O)c2c1`, in test [1], the fluorescence slope is -0.554 (inactive). In addition, the NADPH fluorescence slope in test [2] is 1.5e-05 (inactive). Besides, in test [3], the slope was 0.00617 (inactive). For the same compound, the inhibition in test [4] was -6.31% (inactive); in [5], 16% (inactive).
In the case of `Cc1cc(C)cc(-n2ccnc2SCC(=O)Nc2ccc3c(c2)OCCO3)c1`, the figures for the fluorescence slope in test [1] and in test [10] were -0.57 (inactive) and 0.00517 (inactive), respectively. Also, in [2], the NADPH fluorescence slope is -3.9e-05 (inactive). Also, the results for the inhibition in [4] and in test [5] were 1.38% (inactive) and -4.03% (inactive), respectively.
Take `CCC(C)(NC(=O)c1ccc(=O)[nH]c1)C(=O)NC1CCCC1` (stereo unspecified): the fluorescence slope in test [1] is -0.551 (inactive). Moreover, the NADPH fluorescence slope in test [2] is -5e-05 (inactive). In addition, the slope in [3] was 0.00548 (inactive). Besides, the inhibition in test [4] was 8% (inactive); in test [5], 24.2% (inactive).
Consider `CN(C)CCOC(c1ccccc1)c1ccccc1`, for which the inhibition in test [7] is -7% (inactive); in [9], 5.42% (inactive); in test [4], 11.6% (inactive); in [5], 38.5% (inactive). In test [7], this compound yielded a nuclei count of 124%. Also, the z-score was -0.686 in test [8] (setting [13]), 0.456 in [8] (setting [14]) and 0.78 in test [8] (setting [15]). For the same compound, in [1], the fluorescence slope was -0.465 (inactive). Further, in test [2], the NADPH fluorescence slope was -4.4e-05 (inactive). The slope in test [3] is 0.00555 (inactive).
For `Cc1cc(C)cc(N(CC(=O)Nc2cccc(C)n2)S(=O)(=O)c2c(C)noc2C)c1`, the fluorescence slope in test [1] is -0.598 (inactive). The NADPH fluorescence slope in test [2] is -3.4e-05 (inactive). Also, the slope in test [3] was 0.00547 (inactive). The values for the inhibition in test [4] and in [5] were 11.9% (inactive) and 42.2% (inactive), respectively.
Regarding `CCOC(=O)CNC(=O)C(Cc1ccccc1)NS(=O)(=O)c1ccc2c(c1)CCC(=O)N2` (stereo unspecified), the fluorescence slope in test [1] is -0.438 (inactive); in [10], 0.00524 (inactive). In addition, the NADPH fluorescence slope in test [2] is -0.000333 (inactive). In addition, the figures for the inhibition in test [4] and in test [5] were 0.424% (inactive) and 15.6% (inactive), respectively.
On to `CCCN1Cc2cccc(C(=O)NCc3cccs3)c2C1=O`, for which, in [1], the fluorescence slope was -0.393 (inactive). Moreover, in [2], the NADPH fluorescence slope is -4e-05 (inactive). For the same compound, the slope in test [3] is 0.00508 (inactive). In addition, the compound was classed as inactive in [11]. In addition, the inhibition was 3.53% (inactive) in [4] and 2.96% (inactive) in test [5].

One may read the inhibition as the relative decrease from the control value, in per cent.
